Experimental data as given in the OligoGym collection.

What follows are sequences tested against MRO (assay: pooled miR-30 sensor sort-seq; sequence = guide strand). Conditions: shRNA.
Further: reference of the scale not given here.

Row | Sequence | sensor-assay potency score (higher = more potent)
1 | TTGATCTTCTTCACTCTGGAAG | -0.557
2 | ATACAGTCCATACACCAGCAGG | -1.19
3 | TATACTTTCTCACCTTGTCAGG | -0.957
4 | TTTCTTATACTTTCTCACCTTG | -0.188
5 | TAGTGTTCCTTTGATCTTCTTC | 0.466
6 | AAGAACTGCAGGATCTCTGGAT | 0.374
7 | TCATCATCTAATAAAGTCCTGG | -0.176
8 | TTGTTTTGCAAGCCTTGGCAAC | -1.43
9 | TTTGATCTTCTTCACTCTGGAA | -0.504
10 | TTTGCAAGCCTTGGCAACCTGG | -1.05
11 | TTTTCTTATACTTTCTCACCTT | 0.132
12 | TATCATTGATGTCCTTTTCTGC | -0.559

Each sequence was assayed against MRPL14 in the same assay as above. Conditions: shRNA.

Row | Sequence | sensor-assay potency score (higher = more potent)
13 | TTAATTCGTGTCCCCACAGGGT | -1.22
14 | TTGATGGCCAGTAGTATCTGGT | -0.918
15 | TTGTTGGAGTCGAATCTGGGGG | -0.711
16 | TTGTCCACCACTCGTACCCGCG | -1.02
17 | TTCTTATAGACATGGATGCAGC | -1.01
18 | ATTCTTCTTATAGACATGGATG | -1.46
